From PubChem BioAssay AID488896 (Broad Institute, 2010)
Hit rate of the full screen: of about 320,000 compounds, about 3,100 (0.97%) were called active.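 Rule for the calls: active = mean replicate inhibition of at least 70% and a set share of replicates each scoring 70 or more; inconclusive = meets just one of the two criteria; inactive = fails both criteria.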 This excerpt belongs to a sample that is enriched for actives.

target: Scavenger receptor class B member 1 (Mus musculus) (UniProt Q61009); experiment: mouse SR-BI DiI-HDL uptake blockers – ldlA[mSR-BI] cells, fluorescence, single point, primary screen (AID 488896); conditions: ldlA[mSR-BI] CHO cells, 3 h, at 12.5 µM, stronger effect = higher value;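 note: 0% = median of neutral control wells and 100% = median of positive control wells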
Sequence (Q61009 whole entry, looked up): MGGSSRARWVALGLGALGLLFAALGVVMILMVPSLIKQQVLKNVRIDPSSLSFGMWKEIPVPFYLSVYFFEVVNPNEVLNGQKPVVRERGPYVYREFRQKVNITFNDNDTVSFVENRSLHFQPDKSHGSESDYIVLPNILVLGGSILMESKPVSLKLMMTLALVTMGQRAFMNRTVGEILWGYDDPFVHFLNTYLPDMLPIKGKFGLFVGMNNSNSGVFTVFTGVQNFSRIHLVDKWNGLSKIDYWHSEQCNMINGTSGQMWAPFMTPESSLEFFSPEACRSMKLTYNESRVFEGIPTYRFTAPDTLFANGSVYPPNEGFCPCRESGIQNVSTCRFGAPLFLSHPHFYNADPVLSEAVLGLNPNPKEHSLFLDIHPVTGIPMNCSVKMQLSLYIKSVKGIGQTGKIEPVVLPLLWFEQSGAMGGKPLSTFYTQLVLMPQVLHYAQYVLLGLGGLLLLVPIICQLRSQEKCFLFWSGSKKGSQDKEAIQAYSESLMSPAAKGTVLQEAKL

Row | SMILES | inhibition
1 | COc1cc(C(=O)NCC2(c3ccccc3)CCCC2)ccc1OC(C)C | 3.63% (inactive)
2 | O=C(c1cccnc1)N(Cc1ccccc1)C(=O)c1cccnc1 | -2.46% (inactive)
3 | CC1CCCN(C(=O)Cn2c(=O)oc3cc(S(=O)(=O)N4CCCCC4C)ccc32)C1 (stereo not drawn) | -29.3% (inactive)
4 | Cc1ccccc1OCC(=O)Nc1ccc2c(c1)ncn2C | 9.34% (inactive)
5 | CCOc1ccc(C(C)=O)cc1COC(=O)CNC(=O)c1cccs1 | 72.6% (active)
6 | O=C(Nc1ccc(C(=O)O)cc1)/C(=C/c1ccc([N+](=O)[O-])cc1)NC(=O)c1ccccc1 | -3.79% (inactive)
7 | Oc1cccc(CCc2ccccn2)c1 | -0.288% (inactive)
8 | Cc1ccc(-c2csc(C(C#N)=C(O)CN3CCN(C(=O)c4ccco4)CC3)n2)cc1 | 4.1% (inactive)
9 | Cc1ccccc1OCC(=O)Nc1ccc(N2CCN(C(=O)C(C)C)CC2)c(Cl)c1 | 72% (active)
10 | NC1=NOC(=O)C1C1CCCCC1 (stereo not drawn) | -14.7% (inactive)
11 | COc1ccc(/C=C/C(=O)OCC(=O)N2CCN(S(=O)(=O)c3ccc(C)cc3C)CC2)cc1OC | 71.9% (active)
12 | O=C(Nc1ccc(NC(=O)c2ccc3c(c2)OCO3)cc1)c1cccc(Cl)c1 | -14.8% (inactive)
13 | O=C(c1ccc2c(c1)C(=O)N(Cc1ccncc1)C2=O)N1CCN(S(=O)(=O)c2ccc(OC(F)(F)F)cc2)CC1 | -23.1% (inactive)
14 | COc1ccc(NC(=O)C2=NNC(=O)CC2)cc1S(=O)(=O)N1CCCCC1 | 12.9% (inactive)
15 | CC(NC(=O)c1ccccc1)C(=O)OCC(=O)Nc1cccc(S(=O)(=O)N2CCCC2)c1 (stereo not drawn) | -1.56% (inactive)
16 | COc1ccc(/C=C/C2=CC(C)(C)NC(=S)N2)c(OC)c1 | 78.2% (active)
17 | FC(F)(F)c1ccc(-c2cccc3c2C2CC3CCN2Cc2ccccc2)cc1 (stereo not drawn) | -20.1% (inactive)
18 | CS(=O)(=O)c1ccc2nc(NC(=O)c3ccc(Cl)nc3)sc2c1 | 32.9% (inactive)
19 | CCN1CCC(O)(/C=C/c2ccc(C)cc2)C(C(=O)/C=C/c2ccc(C)cc2)C1 (stereo not drawn) | 24.5% (inactive)
20 | Cc1ccc(OCC(=O)Nc2ccc(N3CCN(C(=O)c4ccco4)CC3)cc2)c(C)c1 | 78% (active)
21 | O=C(O)C(=Cc1ccccc1[N+](=O)[O-])c1ccccc1 | 0.653% (inactive)
22 | CCOc1cc(C=NNC(=O)CCCC(=O)NN=Cc2ccc(O)c(OCC)c2)ccc1O | 7.36% (inactive)
23 | COc1cccc2c1C(=O)c1c(O)c3c(c(O)c1C2=O)CC(O)(C(C)=NNC(=O)c1ccc(Cl)c(Cl)c1)CC3OC1CC(N)C(O)C(C)O1 (stereo not drawn) | 33.2% (inactive)
24 | CCOc1cc2ccccc2cc1C(=O)Nc1ccccn1 | 58.6% (inactive)

Row | SMILES | inhibition
25 | COc1ccc(Br)cc1C(=O)NC(=S)Nc1cc(-c2nc3ccccc3[nH]2)ccc1C | 60.8% (inactive)
26 | CCCCCC(=O)Nc1ccc(C(=O)N/N=C/c2ccc([N+](=O)[O-])cc2)cc1 | 92.9% (active)
27 | COc1ccc(Cl)cc1NC(=O)c1oc(C)nc1C | 10.4% (inactive)
28 | CCOc1cc(NS(=O)(=O)c2ccc(OC)cc2)c(OCC)cc1NC(C)=O | -2.12% (inactive)
29 | CN=c1scc(-c2cc(OC)ccc2OC)n1/N=C/c1c(C)[nH]c2ccccc12 | 77.2% (active)
30 | O=C(OC12CC3CC(CC(C3)C1)C2)c1ccc(NCc2cc(O)ccc2O)cc1 | 5.77% (inactive)
31 | O=S(=O)(Nc1ccc2ccccc2c1)N1CCCCC1 | 1.03% (inactive)
32 | C/C(=N\NC(=O)c1ccoc1C)c1ccccc1O | 95.2% (active)
33 | COc1ccc(C(=O)Nc2ccc3nc(N4CCCCC4)cc(C)c3c2)cc1OC | 44.3% (inactive)
34 | COc1ccc(CNC(=O)COC(=O)C2=Cc3ccccc3OC2)cc1 | -3.54% (inactive)
35 | NNc1cccc(C=Cc2ccccc2)cc1=O | 16.6% (inactive)
36 | COc1ccc(OC)c(NC(=O)c2cccc(S(=O)(=O)N3CCN(C(C)=O)CC3)c2)c1 | 10.1% (inactive)
37 | COc1cc(OC)cc(-c2nnc(N(C)C(=O)c3ccncc3)s2)c1 | 45% (inactive)
38 | Cc1ccccc1N1CCN(C(=O)c2cccnc2)CC1 | -2.45% (inactive)
39 | O=C(Nc1ccccc1Cl)c1ccccc1S(=O)(=O)c1ccccc1[N+](=O)[O-] | 4.02% (inactive)
40 | Cc1ccc(C(=O)Nc2ccc3c(c2)OCCO3)cc1S(=O)(=O)N1CCOCC1 | 50.5% (inactive)
41 | NS(=O)(=O)c1cccc(NC(=O)CSc2nc3ccccc3n2-c2ccccc2)c1 | 23.7% (inactive)
42 | COc1ccc(C(=O)Nc2nc(-c3ccc(OC)cc3)c(-c3ccc([N+](=O)[O-])cc3)s2)cc1 | 32.2% (inactive)
43 | NC(=O)c1ccc(N2CCCC2)nc1 | -0.443% (inactive)
44 | CCN1/C(=C\c2ccc3ccccc3[n+]2CC)Sc2cc(C)ccc21 | 55.6% (inactive)
45 | COc1ccc(C)cc1Nc1nc(-c2c(C)[nH]c3ccccc23)cs1 | 77.1% (active)
46 | Cc1ccc2occ(/C=N/NC(=O)c3ccccc3C)c(=O)c2c1 | -16.4% (inactive)
47 | CC(C)(C)c1cc(C(=O)NN)n(Cc2ccc(Cl)cc2Cl)n1 | 80.1% (active)
48 | CCNCCC(=O)N1c2ccccc2Sc2ccc(NC(=O)OCC)cc21 | -8.72% (inactive)

Row | SMILES | inhibition
49 | COc1ccc2sc(-c3ccc(S(C)(=O)=O)cc3)c(C#Cc3cncn3C)c2c1 | 13.9% (inactive)
50 | CCOc1cc(N2CCOCC2)c(OCC)cc1NC(=O)COc1cccc(Cl)c1 | 74.8% (active)
51 | Cc1nc(NC(=O)CN(C)S(=O)(=O)c2ccc(Cl)cc2)sc1C | 2.99% (inactive)
52 | O=c1ccn([C@@H]2O[C@H](CNS(=O)(=O)c3cc4ccccc4s3)[C@@H](O)[C@H]2O)c(=O)[nH]1 | -11% (inactive)
53 | COc1ccc(/C=C2\SC(=N)N(c3ccc(F)cc3)C2=O)cc1 | 13.3% (inactive)
54 | COc1cc(NC(=O)COc2ccccc2Cl)ccc1NC(=O)C(C)C | 49.8% (inactive)
55 | CC(C)CC(=O)N1CCN(Cc2cccc(Cl)c2)CC1 | -7.62% (inactive)
56 | COc1ccc2c(c1)c(=Cc1ccc(N(C)C)cc1)c1cc(-c3ccccc3)[n+](C)n12 | -63.4% (inactive)
57 | COc1cc2c(cc1OC)C1C(=O)c3cc(OS(C)(=O)=O)c(OC)cc3C1N(C)C2=O (stereo not drawn) | -1% (inactive)
58 | CC(C)(C)C(=O)OCc1nc(-c2ccc(O)c(O)c2)cs1 | -7.58% (inactive)
59 | COC(=O)Cc1c(-c2[nH]c3ccccc3c2CC(=O)OC)[nH]c2ccccc12 | 37.9% (inactive)
60 | CCN(CC)S(=O)(=O)c1cccc(NC(=O)c2ccc(S(=O)(=O)N3CCCC3)cc2)c1 | 41.2% (inactive)
61 | CC1(C)Cc2cccc(OCC(N)=O)c2O1 | 10.8% (inactive)
62 | CN1C(c2ccc(F)cc2)=CS/C1=C(/C#N)c1nnc2n1-c1ccccc1SC2 | 32.2% (inactive)
63 | CN(C)CCNC(=O)c1ccc(Cl)c2cc3ccccc3nc12 | -8.43% (inactive)
64 | CCOc1ccc(NC(=O)c2ccc(NC(=O)CN3C(=O)C(=O)N(CC(C)C)C3=O)cc2)cc1 | 75.7% (active)
65 | CC(C)Cc1nnc(N)s1 | -10.1% (inactive)
66 | CC(=O)Nc1ccc(-c2csc(NC=C3C(=O)OC(C)(C)OC3=O)n2)cc1 | 4.07% (inactive)
67 | CCOc1ccc(NC(=O)N2CCN(CC)CC2)cc1 | -5.71% (inactive)
68 | Nc1nonc1-n1nnc(C(=O)N/N=C/c2cc(Br)ccc2O)c1CSC1=NCCS1 | 104% (active)
69 | CCCc1cc(=O)[nH]c(SCC(=O)c2cc(C)n(CCC)c2C)n1 | 10.7% (inactive)
70 | CCCCN(C)CCC(=O)Nc1ccc(Cl)cc1 | -5.92% (inactive)
71 | COc1ccc(Cl)cc1C=CC=NNC(=O)c1ccncc1 | 70% (inactive)
72 | CC(=O)c1ccc(N=C2SCCCN2C(=O)C2CCCCC2)cc1 | 78.7% (active)

Row | SMILES | inhibition
73 | COc1ccc(-c2csc(Cc3nc(O)cs3)n2)cc1 | 56.2% (inactive)
74 | CCc1ccnc(NC(=O)Nc2ccc(OCc3ccccc3)cc2)c1 | 81.9% (active)
75 | CCn1c(-c2cc(OC)ccc2OC)csc1=Nc1c(C)n(C)n(-c2ccccc2)c1=O | -4.8% (inactive)
76 | Cc1cccc(C(=O)Nc2ccccc2N2CCN(c3ccc(F)cc3)CC2)c1 | 74.9% (active)
77 | CCn1c(SCC(=O)N/N=C/C=C/c2ccccc2[N+](=O)[O-])nnc1-c1ccccc1 | 14.2% (inactive)
78 | CC(C)C[C@H]1CN([C@@H](CC(C)C)CN2CCC[C@@H]2CN2C(=O)C(=O)NC[C@@H]2Cc2ccccc2)C(=O)C(=O)N1CCc1ccccc1 | 20.9% (inactive)
79 | Brc1ccc(-c2csc(N/N=C/c3cccnc3)n2)cc1 | 37.2% (inactive)
80 | CCOC(=O)[C@H]1[C@H]2COc3ccc(Br)cc3[C@@H]2N2C(=O)CN(C)C(=O)[C@@]12C | -11.5% (inactive)
81 | CN(C(=O)c1ccccn1)c1nnc(-c2ccccn2)s1 | -7.4% (inactive)
82 | COc1ccccc1NC(=O)N(O)C1(C#N)CCCCC1 | 2.4% (inactive)
83 | CCOc1cc(/C=N/NC(=O)c2cccc(S(=O)(=O)N3CCOCC3)c2)ccc1OCC(=O)N(C)C | 23.7% (inactive)
84 | CCOc1ccc(N/C=C/C(=O)c2ccccc2)cc1 | -1.21% (inactive)
85 | Cc1nc(-c2ccc(F)cc2)c(CC(=O)N(C)CC(=O)Nc2c(C)cccc2C)s1 | -10.6% (inactive)
86 | Nc1cccc(-c2cc(-c3ccccc3)nc(-c3cccc(N)c3)n2)c1 | 102% (active)
87 | Cc1ccc(NC(=O)c2ccccn2)cc1S(=O)(=O)N1CCOCC1 | -25.4% (inactive)
88 | CS(=O)(=O)c1ccc2nc(NC(=O)C3C4C=CC(C4)C3C(=O)O)sc2c1 (stereo not drawn) | 5.33% (inactive)
89 | O=C1NCC(c2ccccc2)(c2ccccc2)C(=O)N1 | -22.9% (inactive)
90 | COc1cccc(N(CC(=O)NC2CCCC2)C(=O)Cn2nnc(-c3ccc(C)cc3)n2)c1 | 73.6% (active)
91 | COc1ccc(C(=O)NCCCN2CCOCC2)cc1Br | -15.8% (inactive)
92 | O=C1OCC2=C1C(c1ccc(Cl)cc1)c1cc3c(cc1O2)OCO3 (stereo not drawn) | 14% (inactive)
93 | Cc1ccc(-n2c(SCC(=O)N/N=C/C=C/c3ccccc3[N+](=O)[O-])nc3ccccc3c2=O)cc1 | 74% (active)
